Compound activity as filed in PubChem.
IMPase Li cell – cell-permeable IMPase inhibitors with lithium potentiation; CHO-M1 cells, IP1 TR-FRET (IP-One), carbachol + lithium; Potency, µM (series often up to 59.4 µM), inactives show at the highest dose activity, negative = IMPase inhibition, most hits filed as inhibitors; hit rate 0.35% among 210,000; AID 1457;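 further: IP1 builds up when IMPase is blocked and the TR-FRET signal falls; plate controls were basal vehicle for no effect and high inhibitor control for full effect; nearly all actives have a fitted effect of over 50% in size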
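CHO cells stably expressing M1 receptor (2000/well) were cultured 16–30 h, then exposed to compounds with a small lithium addition for 30 min at 37C. IP1 was measured by TR-FRET competition; AC50 from Hill fits.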
ALDH1A1 block – inhibitors of human aldehyde dehydrogenase 1A1 | AID 1030 | Potency, µM (doses to about 75.3 µM), for inactives: top-dose activity, negative = inhibition, usual class: inhibitors | P00352 | hit rate 7.3% among 220,000 | Purified ALDH1A1, NADH fluorescence, propionaldehyde substrate; active means well fitted inhibition curve with a large enough effect, not every such curve was filed as active; inconclusive means small, poorly fitted or top-dose-only effect, or another doubt; inactive means no such curve, though single readings can be large or run the other way;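 further: plate controls were no enzyme wells and a reference inhibitor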
Target sequence (P00352 whole entry, looked up): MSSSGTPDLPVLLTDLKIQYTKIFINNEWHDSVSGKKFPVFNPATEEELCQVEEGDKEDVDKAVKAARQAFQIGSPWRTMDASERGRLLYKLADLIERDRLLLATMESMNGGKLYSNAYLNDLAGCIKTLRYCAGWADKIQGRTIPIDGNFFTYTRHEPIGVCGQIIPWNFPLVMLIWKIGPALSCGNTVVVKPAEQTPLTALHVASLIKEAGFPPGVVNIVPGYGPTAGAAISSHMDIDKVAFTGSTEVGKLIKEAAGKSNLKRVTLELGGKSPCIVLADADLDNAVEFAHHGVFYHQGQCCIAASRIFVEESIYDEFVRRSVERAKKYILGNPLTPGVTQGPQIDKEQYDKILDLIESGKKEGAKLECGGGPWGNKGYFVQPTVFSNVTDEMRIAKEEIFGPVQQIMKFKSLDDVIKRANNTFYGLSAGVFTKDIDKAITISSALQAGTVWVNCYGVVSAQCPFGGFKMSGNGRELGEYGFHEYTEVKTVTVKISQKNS
LMNA splice mod – changes lamin A minigene splicing in HeLa cells; hit rate 0.01% among 200,000; Potency, µM (series often up to 46.1 µM), without a hit: at the top dose ratio change, negative = inhibition, most hits filed as inhibitors; HeLa LMNA splicing GFP/RFP minigene ratio, 48 h; AID 1487; active means well fitted inhibition curve with a large enough effect in the signal ratio, with a control signal flat, not every such curve was filed as active; inconclusive means small, poorly fitted or top-dose-only effect, or effect the other way, or a change in a side signal; the % refers to the signal ratio
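S3 HeLa stable clones carrying a lamin A-EGFP splicing minigene plus DsRed2 were seeded at 600 cells/well in Opti-MEM with 2% FBS, pin-dosed and incubated 48 h at 37°C. Acumen cytometry (488 nm) gave the GFP/RFP total-intensity ratio.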
HPGD block – HPGD (human) dehydrogenase inhibition; P15428; purified HPGD, NADH fluorescence kinetic, PGE2 substrate; Potency, µM, without a hit: at the top dose activity change, negative = inhibition, usual class: inhibitors; hit rate 4.3% among 150,000; AID 894; active means well fitted inhibition curve with a large enough effect, not every such curve was filed as active; inconclusive means small, poorly fitted or top-dose-only effect, or another doubt; inactive means no such curve, though single readings can be large or run the other way
Target sequence (P15428 whole entry, looked up): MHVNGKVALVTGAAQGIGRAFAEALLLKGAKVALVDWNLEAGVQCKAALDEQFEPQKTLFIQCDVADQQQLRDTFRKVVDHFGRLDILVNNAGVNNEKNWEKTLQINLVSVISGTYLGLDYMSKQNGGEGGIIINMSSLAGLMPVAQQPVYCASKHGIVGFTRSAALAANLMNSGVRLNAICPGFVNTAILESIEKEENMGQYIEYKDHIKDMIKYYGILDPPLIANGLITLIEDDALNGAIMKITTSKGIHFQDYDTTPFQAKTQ
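NADH formation kinetics: reaction with 30 uM PGE2 and 1 mM NAD+ (final), 20 nM enzyme, Tris-HCl pH 8 with Tween 20, after 15 min compound preincubation at room temperature. Fluorescence change, last versus first of five reads.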
Luc counter – counter-screen: inhibitors of Kinase-Glo firefly luciferase; Q27757; Kinase-Glo luciferase, ATP luminescence, 8 min; Potency, µM (highest dose often 38.3 µM), for inactives: top-dose activity change, negative = inhibition, actives largely listed as inhibitors; hit rate 0.28% among 200,000; AID 1379; further: nearly all actives have a fitted effect of over 60% in size
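Light output from Kinase-Glo luciferase with luciferin and 10 uM ATP in 50 mM imidazole pH 7.2, KCl, MgCl2, Tween 20, BSA; compound pin-delivered, 8-min ambient incubation, then luminescence read.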
An asterisk follows results filed as active; ? = inconclusive; . = no result shown; [ ] = another dose, or the depositor's remark. The list is not random: actives were taken first. Their share in the collection is about 9%. Unless noted, the call rests on the fitted dose curve; in most records, active means well fitted curve in the direction sought with a large enough effect; inconclusive means small, poorly fitted or top-dose-only effect, or another doubt; inactive means no such curve, though single readings can be large; an effect the other way counts as inactive or inconclusive. Unless noted, on the % scale 0 is the no-effect control and ±100 the full control effect; potency means the concentration at half of the fitted maximal effect.

SMILES	IMPase Li cell	ALDH1A1 block	LMNA splice mod	HPGD block	Luc counter
CC(C)(C)NC(=O)c1cccc(NC(=O)c2cccc(O)c2)c1	-5%[38.3 µM]	-4%	15%	-6%	-3%
O=C(OCCN1C(=O)c2ccccc2C1=O)c1ccc(S(=O)(=O)N2CCCCCC2)cc1	37%[38.3 µM]	-3%	6%	-8%	-1%
CCOC(=O)N1CCN(C(=O)c2ccc(CNS(=O)(=O)c3ccc(OC)cc3)cc2)CC1	-9%[38.3 µM]	-17%	3%	-9%	11%
CCOC(=O)C1(CCOc2ccccc2)CCN(Cc2cnc(C)s2)CC1	17%	16µM*	.	.	.
CCOC(=O)c1cnc(-c2ccccc2)nc1N1CCOCC1	-7%	-4%	12%[46 µM]	.	9%
CC(=O)N1N=C(c2cccs2)CC1c1ccco1 (stereo not drawn)	6%	-2%	10%[46 µM]	.	-1%
O=C1c2ccccc2C(Nc2ccc(Cl)cn2)N1Cc1ccccc1 (stereo not drawn)	4%[38.3 µM]	13µM*	6%	-21%	1%
CN(c1nc2c(c(=O)n(C)c(=O)n2C)n1CC(=O)c1ccccc1)C1CCCCC1	17%[38.3 µM]	28µM*	8%	-8%	3%
Cc1ccc(NC(=O)c2nn(C34CC5CC(CC(C5)C3)C4)cc2[N+](=O)[O-])cc1	19%[38.3 µM]	0.028µM*	?	-21%	-2%
CCOc1cc2[nH]c(=S)n(CCCC(=O)NCc3ccco3)c(=O)c2cc1OCC	14µM*	2%	16%	-24%	4%
CSC1=C(C#N)C(c2ccccc2C)C(C#N)=C(N)N1 (stereo not drawn)	0%[38.3 µM]	22µM*	25%	-20%	2%
O=C(NCc1ccco1)c1cc2sccc2n1Cc1ccccc1	15%	?	?	16µM*	1%
COc1ccc(-n2c(=S)[nH]c3cc(C(=O)Nc4ccc(OC)c(OC)c4)ccc3c2=O)cc1	-1%	-2%	-7%	-14%	-1%
CNC(=O)c1ccc(OC2CSC2)cc1	-7%[38.3 µM]	0%	6%	-5%	0%
COc1ccccc1CNC(=O)C1CC(=O)N(c2ccc(C)c(C)c2)C1 (stereo not drawn)	22%[38.3 µM]	6.3µM*	-6%	-1%	-2%
Cc1ccc(S(=O)(=O)NCCCCCC(=O)Nc2ccccc2C)cc1	-2%	4µM*	-12%	-1%	-2%
CN(C)C(=O)c1cc(C(=O)c2ccc(C(F)(F)F)cc2F)c[nH]1	-1%	-2%	1%[46 µM]	.	-1%
O=C(CCN1CCCCCC1)c1ccccc1	7%	6.3µM*	-6%	-8%	-2%
Cc1sc(/N=C/c2c(O)ccc3ccccc23)c(C#N)c1C	36%[38.3 µM]	2%	-3%	-12%	17%
CC(C)N(C(=O)/C=C/c1cccc([N+](=O)[O-])c1)C(C)C	-9%	-12%	.	.	4%
O=C(CSc1nc2[nH]ncc2c(=O)n1-c1ccccc1)c1ccc2c(c1)OCCO2	17%[38.3 µM]	0.32µM*	?	0%	-5%
Cc1ccc(N(C(C)C(=O)N2CCCCC2)S(C)(=O)=O)cc1C (stereo not drawn)	29%[38.3 µM]	3%	5%	-9%	2%
Cc1cc(NC(=O)c2ccccc2[N+](=O)[O-])ccc1Br	-4%	-8%	3%[46 µM]	.	2%
COc1ccc(/C=N/NC(=O)c2cc(-c3ccc(Cl)cc3)n[nH]2)cc1OC	.	?	.	?	-5%
Cc1ccc(S(=O)(=O)Nc2ccc(NC(=O)c3cccnc3)cc2)cc1	14%	14µM*	.	.	-1%
SMILES	IMPase Li cell	ALDH1A1 block	LMNA splice mod	HPGD block	Luc counter
COc1ccccc1C(=O)C1CCCN(C(=O)CCc2ccccn2)C1 (stereo not drawn)	11%	18µM*	.	.	8%
Cc1coc(C)c1C(=O)CC1(O)C(=O)N(Cc2ccccc2)c2ccccc21 (stereo not drawn)	9%[38.3 µM]	4.5µM*	5%	-27%	11%
O=c1cc(-c2ccc(O)c(O)c2)oc2ccccc12	53%	25µM*	.	7.1µM*	-9%
CC(C)OCCCNC(=O)c1sc(=S)n(C)c1N	11%[38.3 µM]	-96%	0%	28µM*	1%
Cn1ncc2c(Nc3cccc(F)c3)ncnc21	.	.	-14%[46 µM]	.	.
Cc1cc(Cl)ccc1OCCCC(=O)N/N=C/c1cccc([N+](=O)[O-])c1	16%	6%	-1%	0%	-1%
C=CCOC(=O)C1=C(C)NC(=S)NC1c1cccs1 (stereo not drawn)	-5%	2.2µM*	-1%	-7%	-1%
CCOC(=O)c1c(-c2ccc(-c3ccccc3)cc2)csc1NC(=O)C1C2CCC(O2)C1C(=O)O (stereo not drawn)	14%[38.3 µM]	?	13%	14µM*	-3%
O=C(COC(=O)c1ccc(S(=O)(=O)N2CCCC2)cc1)Nc1ccc(N2CCOCC2)cc1	-6%	-11%	.	.	2%
CCCN1C(=O)/C(=C/c2ccc3c(c2)OCO3)NC1=S	-4%	2.2µM*	.	.	0%
Cc1ccc2cc3cc(C(=O)NCCC(C)C)oc3nc2c1	3%[38.3 µM]	?	-11%	?	-2%
O=c1[nH]c(/C(=N\O)c2ccccc2)no1	78%[38.3 µM]	24µM*	14%	?	1%
CCCc1cc(=O)[nH]c(SCc2csc(-c3ccccc3)n2)n1	-1%	-7%	?	-28%	2%
COc1ccc(/C=N/NC(=O)c2cccnc2)cc1COc1ccc([N+](=O)[O-])c(C)c1	.	10µM*	.	.	.
Cc1ccccc1C(=O)NNC(=S)Nc1cccc(C(F)(F)F)c1	-5%	18µM*	?	-24%	-1%
O=S(=O)(NCCc1ccccc1)c1cccc2cccnc12	5%	4%	15%[46 µM]	.	-1%
CSc1nc(O)c(/C=C2\C=Nc3ccccc32)[nH]1	3%	?	-6%	?	6.3µM*
COc1ccnc(Oc2ccccc2)c1C(=O)N/C=N/OCc1ccccc1F	4%	?	.	.	.
CCCC(C(=O)NCc1ccccc1)N(C(=O)Cn1nnc(-c2cccs2)n1)c1ccc2c(c1)OCCO2 (stereo not drawn)	-2%	-2%	-6%	-14%	6%
O=C(COC(=O)C(O)c1ccccc1)NC12CC3CC(CC(C3)C1)C2 (stereo not drawn)	-1%[38.3 µM]	32µM*	4%	-9%	-3%
NC(=S)N=Nc1c(O)[nH]c2c(Br)cc(Br)cc12	16%	?	.	.	-2%
Cc1cc(NC(=S)N(Cc2ccc(Cl)cc2)Cc2ccc(C(=O)O)cc2)ccc1Cl	0%	-5%	3%[46 µM]	.	11%
C=CCn1c(-c2csc(-c3ccccc3)n2)n[nH]c1=S	?	0.11µM*	?	?	-4%
Cc1c(Cl)cccc1NC(CC(=O)c1ccccc1)C(=O)OCC(=O)c1cccs1 (stereo not drawn)	.	1%	-8%	.	.
CCC(CC)NC(=O)COc1ccc(OC)cc1C=O	-2%	-3%	.	.	2%
COc1ccc(S(=O)(=O)N2CCC(C(=O)N3CCc4ccccc4C3)CC2)cc1C	-1%[38.3 µM]	-2%	1%	-3%	-1%
N[C@H](CCCP(=O)(O)O)C(=O)O	8%	-2%	.	-11%	1%
